Binding signal data for 42 sequences are collected here from PMC7819943, “Rice protein-binding microarrays: a tool to detect cis-acting elements near promoter regions in rice”.

In all, about 68,000 sequences were measured (“fluorescence intensity (a.u.)”: median about 9,100, highest 2% from about 16,000 on). The sample as a whole holds a higher share of the highest values than the screen did.

Chain of OsWRKY34 (Q0JBA9 entry or part of it): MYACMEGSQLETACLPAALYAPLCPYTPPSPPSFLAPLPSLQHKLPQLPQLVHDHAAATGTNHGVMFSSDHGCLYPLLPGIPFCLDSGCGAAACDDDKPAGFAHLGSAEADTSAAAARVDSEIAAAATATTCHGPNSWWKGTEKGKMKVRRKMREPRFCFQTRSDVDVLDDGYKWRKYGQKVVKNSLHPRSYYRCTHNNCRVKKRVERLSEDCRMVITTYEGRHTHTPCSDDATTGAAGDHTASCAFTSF

The target of the assay is OsWRKY34 (Oryza sativa, UniProt Q0JBA9 1-250). Briefly: protein-binding microarray (RPBM); PBS, 2% BSA, 51.3 ng/ul salmon testes DNA, 50 uM zinc acetate, 200 nM TF, 25 C, 1 h; high values mean tight binding. To be noted: protein: recombinant; tags: N-terminal polyhistidine and DsRed monomer fusion (pET32a); label: CyDye5-dUTP incorporated in the synthesized complementary strand; 3' TTTTT single-stranded linker to array surface; dsDNA, one strand shown. A digest of the protocol:
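Per-feature fluorescence intensity (arbitrary units), read on an Axon 4000B scanner, is the binding signal. Transcription factors carrying an N-terminal polyhistidine tag and DsRed fusion were expressed in E. coli BL21-CodonPlus and purified on Ni–NTA. A custom Agilent array, made double-stranded by primer extension with Cy5-dUTP and blocked with 2% BSA, was incubated with 200 nM protein in PBS, 2% BSA, salmon testes DNA and 50 µM zinc acetate at 25 °C for 1 h and then washed.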
For “ACCCTAGCCACCCCGCGTCGCCCGCCTCGGCGCGCCCAAACGGAGTCACCTAGTGCAG”, the binding signal was 9260 fluorescence intensity (a.u.).

As for “TTTGTTTGGTAAAATTTTTGGTGGGGATTGGAGTTGGAAACGGAGTCACCTAGTGCAG”, the binding signal is 9440 fluorescence intensity (a.u.).

As for “CCCCGCCGTCCGCGCCGACCGCGACCTGCGCTACGCCGCCCGGAGTCACCTAGTGCAG”, the binding signal is 8450 fluorescence intensity (a.u.).

In the case of “GGCTTGATTTCTTCTTTTTTCTAATTTTCATATGGCTATTCGGAGTCACCTAGTGCAG”, the binding signal is 9800 fluorescence intensity (a.u.).

For the sequence “AGTGTTTGGTTTGAGGAGGACTAGTGGGGTGGTTTTTTGACGGAGTCACCTAGTGCAG”, the binding signal is 13900 fluorescence intensity (a.u.).

Consider “CTCGTGGTCAAATCTGAATATCCGATACTTCCGTTTCAAACGGAGTCACCTAGTGCAG”, for which the binding signal is 8300 fluorescence intensity (a.u.).

As for “AGTAGCAGCAGCAGCAGCAGGCAGGAGGGAGTGGGTTTGTCGGAGTCACCTAGTGCAG”, the binding signal was 9600 fluorescence intensity (a.u.).

Consider “GTGCTCTCTGCTGGCTGCGACGCCATATATGCCTTTCTTCCGGAGTCACCTAGTGCAG”, for which the binding signal was 8720 fluorescence intensity (a.u.).

For “ACGTTATTTATTGTTTTAGGTTCAATCTACGAGTTTCTTTCGGAGTCACCTAGTGCAG”, the binding signal was 10700 fluorescence intensity (a.u.).

On to “GCGCCGACTGCCCGTCCGCCCCGTTGCTGCTGTGCGCACTCGGAGTCACCTAGTGCAG”, for which the binding signal is 8290 fluorescence intensity (a.u.).

For “TTTTAATGTATGACGCTGTTGACTTTTTATCCAACGTTTGCGGAGTCACCTAGTGCAG”, the binding signal was 16400 fluorescence intensity (a.u.).

Turning to “ATTTGTCTCTTTCGCGTCGTCTCTAACCTAACGTCCCAGACGGAGTCACCTAGTGCAG”, the binding signal was 13100 fluorescence intensity (a.u.).

In the case of “TCTTTTGAGCACCCCACTGGCCATGGTCTTTTATCGTCCCCGGAGTCACCTAGTGCAG”, the binding signal is 8490 fluorescence intensity (a.u.).

On to “CACTTTTTCATGGATTTTTACTTATTTAATGATTTTTTATCGGAGTCACCTAGTGCAG”, for which the binding signal was 8240 fluorescence intensity (a.u.).

With “GCTCCGACTCCCTGTTTCCTGGTCCTCTTTTACACCGGCTCGGAGTCACCTAGTGCAG”, the binding signal is 15100 fluorescence intensity (a.u.).

Turning to “GTGGAGGTCGGGGTCGGGGAGGATGAGGAGGAGGGTGTGGCGGAGTCACCTAGTGCAG”, the binding signal is 10100 fluorescence intensity (a.u.).

With “GGGTAGGAGGAGGTAATTGAGAGGTAATTCCTCCTTTAATCGGAGTCACCTAGTGCAG”, the binding signal was 9220 fluorescence intensity (a.u.).

Regarding “CACTTCACCTTTTTTGCAAGATGCTACTACTAATTACTAACGGAGTCACCTAGTGCAG”, the binding signal is 10400 fluorescence intensity (a.u.).

For the sequence “CAATTTGGCATTTGGCATTTGCTAGTCTATAGTAGCAAATCGGAGTCACCTAGTGCAG”, the binding signal was 8130 fluorescence intensity (a.u.).

Take “ACCTAGTACGTATACACCTCAATCCATTATAAATAGCAACCGGAGTCACCTAGTGCAG”: the binding signal is 8280 fluorescence intensity (a.u.).

“ACGCCTACAATGGTACTGTGTTTTTTTTATGATAGCGGTGCGGAGTCACCTAGTGCAG”: the binding signal was 8060 fluorescence intensity (a.u.).

Consider “ATGACGCCGTTGACTTTTTAACAAACGTTTGACCATTCGTCGGAGTCACCTAGTGCAG”, for which the binding signal is 21700 fluorescence intensity (a.u.).

Take “GGTTTCTTGGATTGGGCTGTGGCTGGCGTTGGTCGGAGGACGGAGTCACCTAGTGCAG”: the binding signal is 19100 fluorescence intensity (a.u.).

“GCCGGATCCAGATCTCCACCGCCTCGCCTCGCCGCGCCGCCGGAGTCACCTAGTGCAG”: the binding signal is 10400 fluorescence intensity (a.u.).

“AATCGATTCTCCACTACTCTCTCGTCATTGTTCCCATGTTCGGAGTCACCTAGTGCAG”: the binding signal is 20100 fluorescence intensity (a.u.).

“TAAAACTAGTCATCCCTTCATTTTATATTATAAGTTGTTTCGGAGTCACCTAGTGCAG”: the binding signal was 8290 fluorescence intensity (a.u.).

In the case of “CATTCCGGTTGGTGTTTTTCGCTTGATTTGTACTACTATTCGGAGTCACCTAGTGCAG”, the binding signal was 18500 fluorescence intensity (a.u.).

Regarding “GGCTGGGCTTTTTGGGCTTTCTTTGATCTATATTTTGAGACGGAGTCACCTAGTGCAG”, the binding signal is 18200 fluorescence intensity (a.u.).

For the sequence “TGATCTTTTGTTTCCTGCTTGGTATAGTATAAGCTCTCATCGGAGTCACCTAGTGCAG”, the binding signal was 8800 fluorescence intensity (a.u.).

Consider “ATCATTTAATTCCTGCGTTTTTCCTGCGATTCAATCAAACCGGAGTCACCTAGTGCAG”, for which the binding signal was 11300 fluorescence intensity (a.u.).

In the case of “ACATTGGGTTGGAGTGGATTATTTTTTTCCTTTGTTTTCCCGGAGTCACCTAGTGCAG”, the binding signal is 14200 fluorescence intensity (a.u.).

As for “AAGGTTGTCTTGTTTGATTAGCTATTTTCTTTGCCTGGTTCGGAGTCACCTAGTGCAG”, the binding signal was 11400 fluorescence intensity (a.u.).

On to “TCGGTTTGTTTTTTTCCGGTTTATCTTCTTTCGGTTTTTTCGGAGTCACCTAGTGCAG”, for which the binding signal is 18500 fluorescence intensity (a.u.).

Regarding “ACCCACCATGCCACCCCACTCCTTCTTTAAACTTGTAAACCGGAGTCACCTAGTGCAG”, the binding signal was 9480 fluorescence intensity (a.u.).

Regarding “CCACCATGGTCTCGCTCATTCTGTTTGCTTCACCTACTCTCGGAGTCACCTAGTGCAG”, the binding signal is 14500 fluorescence intensity (a.u.).

For the sequence “ACAATCCATTTTATTCCAACAGATATATACACGGGGACAACGGAGTCACCTAGTGCAG”, the binding signal was 8410 fluorescence intensity (a.u.).

For the sequence “ATTTTACCAGTCTTGGAGATTTTAATCTTGTATAGTTTTCCGGAGTCACCTAGTGCAG”, the binding signal is 9110 fluorescence intensity (a.u.).

For the sequence “TTTTTCACGGGGATGGGTCGGGGATTGTTGACTGATAAAGCGGAGTCACCTAGTGCAG”, the binding signal was 21700 fluorescence intensity (a.u.).

As for “TGGGGTGGGTGCCCGGAGCTTTGATGCGCGTGGCCGCCGGCGGAGTCACCTAGTGCAG”, the binding signal is 12400 fluorescence intensity (a.u.).

Turning to “CCACTTTAGATCCCAAATTATATATGGTCGAGTTCTTTTCCGGAGTCACCTAGTGCAG”, the binding signal is 9470 fluorescence intensity (a.u.).

As to “GGCAGATGTGGACGGAGGGAGGGAGGGAGGGAGAGGGGCACGGAGTCACCTAGTGCAG”, the binding signal was 17100 fluorescence intensity (a.u.).

Take “GCCGGAGTCCATCGCCCTACATTGCCCACCAACCGCACGCCGGAGTCACCTAGTGCAG”: the binding signal was 10200 fluorescence intensity (a.u.).
